Compounds with a hit are over-represented: about 3.2% of the library has one in this group of screens.
Cardio protect = myocardial damage modulation in H9c2 cells; H9c2 cardiomyocytes, H2O2 injury protection, ATPLite, 2 h; hit rate 0.63% among 360,000; protection from H2O2 cell death, % at 20 µM;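 active = compounds giving at least 50% protection of heart cells from peroxide-induced death in the single-dose screen, raw or plate-pattern-corrected value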;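 also: 0% = DMSO wells with peroxide and 100% = DMSO wells without peroxide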
aDG glyco act = increases alpha dystroglycan glycosylation; hit rate 0.22% among 360,000; Pro5-aDG cells, alpha-DG glycosylation AlphaScreen (IIH6); 0% Pro5, 100% B10-LARGE cell signal; activation, % at 10 µM;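 active = activation of at least 8% versus controls, or a plate z-score of at least 8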;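 also: Pro5 are CHO cells carrying HIG-tagged alpha-DG that lacks glycosylation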
CRFBP-R2 block = blocks CRF-induced signaling of the CRF-BP/CRF-R2 complex; inhibition, % at 11.8 µM; hit rate 0.59% among 350,000; AID 588475; HEK293 CRF-R2/CRF-BP, CRF-induced calcium fluorescence;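 active = inhibition of the ligand-induced calcium signal above about 50% at the single tested concentration, limit read from the data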
PfG6PD inh = PfG6PD (Plasmodium falciparum) enzyme inhibition. PfGluPho enzyme, NADPH resazurin-diaphorase fluorescence. inhibition, % at 20 µM. hit rate 0.78% among 350,000. AID 504690;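 active = inhibition reaching at least a set limit at 20 µM in the primary screen, cut at about 59% in these data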;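 also: 0% = DMSO wells with substrate and 100% = DMSO wells lacking glucose-6-phosphate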
CRFR2-BP ag = CRF-BP/CRF-R2 complex agonism | AID 588473 | HEK293 CRF-R2/CRF-BP, calcium dye fluorescence (FLIPR); percent of saturating CRF peptide response | activation, % at 13.2 µM | hit rate 0.46% among 350,000;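 active = activation of at least 50%, plus an integration ratio under a set limit after plate pattern correction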;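 also: plate controls were neutral control wells without compound for no effect and CRF at EC100 for full effect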
FAS TE block = inhibitors of human fatty acid synthase thioesterase domain | P49327 | recombinant FAS-TE, OMFH fluorogenic substrate, fluorescence endpoint | inhibition, % at 15 µM | hit rate 0.67% among 360,000;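 active = compounds whose normalised, plate-corrected inhibition of enzyme fluorescence in the single-dose primary screen is 50% or more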;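 also: 0% = DMSO with enzyme and 100% = substrate without enzyme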
PfG6PD confirm = PfG6PD inhibition, single-dose confirmed; shares compounds with PfG6PD inh; recombinant PfGluPho, NADPH-diaphorase-resazurin fluorescence; inhibition, % at 20 µM; hit rate 34% among 2,400;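 active = inhibition of at least 50% at 20 µM in any single replicate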;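 also: 0% = DMSO with substrate and 100% = DMSO lacking glucose-6-phosphate substrate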
Starred values were filed as active, the others as inactive.

What do the screens show for `Cc1ccc(N2C(=O)C(F)(F)C2c2ccccc2)cc1` (stereo unspecified)?
Cardio protect: -4; aDG glyco act: 0; CRFBP-R2 block: 3; PfG6PD inh: -3; CRFR2-BP ag: 1; FAS TE block: 19

How did Cc1sc2nc(SCC(=O)O)[nH]c(=O)c2c1C do in these assays?
Cardio protect: 0; aDG glyco act: 0; CRFBP-R2 block: -5; PfG6PD inh: 15; CRFR2-BP ag: 1; FAS TE block: -6

What do the screens show for `Cc1ccc(-n2c(N)c(C(=O)NCc3cccnc3)sc2=S)cc1`?
Cardio protect: -16; aDG glyco act: 0; CRFBP-R2 block: 25; PfG6PD inh: 68*; CRFR2-BP ag: 0; FAS TE block: -1; PfG6PD confirm: 7

How did O=C1COc2ccc(-c3csc(NCCc4ccccc4)n3)cc2N1 do in these assays?
Cardio protect: -8; aDG glyco act: 0; CRFBP-R2 block: 2; PfG6PD inh: 61*; CRFR2-BP ag: -1; FAS TE block: 27; PfG6PD confirm: 9

Results for COc1ccc(CN2CCNC(=O)C2CC(=O)N(C)CCCN2CCOCC2)cc1C (stereo unspecified) ?
Cardio protect: 4; aDG glyco act: 0; CRFBP-R2 block: 8; PfG6PD inh: 0; CRFR2-BP ag: 0; FAS TE block: -4

Results for COc1ccccc1Nc1nnc(SCc2cc(=O)n3cc(C)ccc3n2)s1 ?
Cardio protect: 21; aDG glyco act: -1; CRFBP-R2 block: -1; PfG6PD inh: 69*; CRFR2-BP ag: 1; FAS TE block: 10; PfG6PD confirm: 45

What do the screens show for `Cc1ccc(NC(=O)c2nc[nH]c2C(=O)NCCCCNC(=O)c2[nH]cnc2C(=O)Nc2ccc(C)cc2)cc1`?
Cardio protect: 33; aDG glyco act: 0; CRFBP-R2 block: -13; PfG6PD inh: 0; CRFR2-BP ag: 0; FAS TE block: 12

Results for COC(=O)[C@H](CC(C)C)N1Cc2cc(OC)cc(OC)c2-c2ccccc2S1(=O)=O ?
Cardio protect: 3; aDG glyco act: 0; CRFBP-R2 block: 7; PfG6PD inh: 65*; CRFR2-BP ag: -5; FAS TE block: 11; PfG6PD confirm: 12

What do the screens show for `CN(C)/C=C/C(=O)c1ccc([N+](=O)[O-])c(CS(=O)(=O)c2ccc(Cl)cc2)c1`?
Cardio protect: 1; aDG glyco act: 0; CRFBP-R2 block: -16; PfG6PD inh: 18; CRFR2-BP ag: 4; FAS TE block: 32

How did COc1ccc(OC)c(N(CC(=O)NCC2CCCO2)S(=O)(=O)c2ccccc2)c1 (stereo unspecified) do in these assays?
Cardio protect: 2; aDG glyco act: 0; CRFBP-R2 block: 8; PfG6PD inh: 4; CRFR2-BP ag: -1; FAS TE block: -9

How did CC(C)CN(CC(C)C)S(=O)(=O)N1CCC(C(=O)NCc2ccco2)CC1 do in these assays?
Cardio protect: -2; aDG glyco act: 0; CRFBP-R2 block: 2; PfG6PD inh: -5; CRFR2-BP ag: 0; FAS TE block: -4

How did NC(Cc1ccc(Cl)cc1)c1csc(Nc2ccc(S(N)(=O)=O)cc2)n1 (stereo unspecified) do in these assays?
Cardio protect: -6; aDG glyco act: 0; FAS TE block: -5

Results for Cc1ccc(C2=NN(CC(=O)O)C(=O)CC2)cc1 ?
Cardio protect: 1; aDG glyco act: 0; CRFBP-R2 block: 1; PfG6PD inh: 15; CRFR2-BP ag: 1; FAS TE block: -2

What do the screens show for `COC(=O)c1[nH]c2ccc(C)cc2c1NS(=O)(=O)c1ccc(F)c(C)c1`?
Cardio protect: -2; aDG glyco act: 0; CRFBP-R2 block: -25; PfG6PD inh: 68*; CRFR2-BP ag: -1; FAS TE block: -3; PfG6PD confirm: 23

How did COc1cc2[nH]c(Cl)c([N+](=O)[O-])c2cc1OC do in these assays?
Cardio protect: 3; aDG glyco act: 0; CRFBP-R2 block: 12; PfG6PD inh: 104*; CRFR2-BP ag: 0; FAS TE block: -14; PfG6PD confirm: 21

Results for CC12COC3(C(N)=O)CC1CCC32C (stereo unspecified) ?
Cardio protect: -4; aDG glyco act: 0; CRFBP-R2 block: -8; PfG6PD inh: 4; CRFR2-BP ag: 0; FAS TE block: -4

Bioassay records as filed in PubChem BioAssay.
